From PubChem BioAssay (NCI) come the findings set out here.

Compounds without any hit were thinned out: in the full panel of roughly 83,000, 20% have a hit.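 How to read the values: 0–100, growth inhibition (40 = 60% inhibited); 0, no net growth; -100 to 0, cell death (-40 = 40% of starting cells died; -100 = all dead).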 Unmarked numbers belong to inactive results. Active and inactive are the calls of the source. How the source made its calls: active means growth percent below 10; inactive means the rest.

The assay relates to MDA-MB-468 breast. Put plainly: NCI-60 one-dose screen, 48 h (100 = growth as untreated, 0 = no growth, -100 = all killed). The settings on record: 10 µM unless noted.
On to `CCC(c1ccc(OC)cc1)C(CC)c1ccc(O)c(CN2CCN(C)CC2)c1` (stereo not given), for which the growth is 30%. In the case of `Nc1nc(-c2cccc(Br)c2)cc(-c2cc3ccccc3oc2=O)n1` it was 91.8%. In the case of `O=c1[nH]c(-c2ccc(Cl)cc2)nc2sc3c(c12)CCCC3` it was 82.2%. As for `COc1cc(/C=C2\SC(N3CCCCC3)=NC2=O)ccc1OCCCCCCOc1ccc(/C=C2\SC(N3CCCCC3)=NC2=O)cc1OC`, the figure is 7.38% (active); as for `C=C(C)[C@@H]1CC[C@]2(CO)CC[C@]3(C)[C@H](CC[C@@H]4[C@@]5(C)CCCNC(C)(C)[C@@H]5CC[C@]43C)[C@@H]12`, 11.7%.

For the compound `CCCCCCN(CCCCCC)c1ccc(/C=C2/SC(=O)NC2=O)c(C)c1`, the growth is 80.6%.

As for `COC(=O)C1OC1c1cc([N+](=O)[O-])ccc1OC` (stereo not given), the growth was 76.2%. In the case of `CCOC(=N)c1ccc(C(=N)OCC)cc1` it was 106%; in that of `C=CC(=O)Nc1ccc(Oc2nccc(Nc3nnc(-c4ccc(C)cc4)s3)n2)cc1`, 111%; in that of `CCN1CC(CCN2CCOCC2)C(C(c2ccccc2)c2ccccc2)C1=O` (stereo not given), 102%. As for `O=c1cc(CP(=O)(O)O)c2cc(O)c(-c3ccccc3)cc2o1`, the figure is 99.1%; as for `O=C1NC2(Nc3ccccc31)C(=O)Nc1c(Cl)cc(Cl)cc12` (stereo not given), 112%; as for `O=C1Nc2c(C(=O)O)cccc2/C1=N/c1n[nH]c(=S)s1`, 89.4%. On to `Cc1nc2cncc(C#Cc3cncc(C(=O)Nc4ccc(CN5CCN(C)CC5)c(C(F)(F)F)c4)c3)c2nc1C`, for which the growth is 37.3%. As for `CCOC(=O)c1[nH]c(C#N)c(C(=O)OCC)c1C`, the figure is 105%; as for `Nc1nc(Nc2ccccc2SSc2ccccc2Nc2nc(N)nc(-c3cccc(Cl)c3)n2)nc(-c2cccc(Cl)c2)n1`, 95.3%; as for `O=Cc1ccc(F)cc1`, 91%.

For `O=[N+]([O-])c1cc(Cl)c2[nH]c3c(Cl)cc([N+](=O)[O-])cc3c2c1`, the growth is -17.9% (active). In the case of `O=C(O)CCN1CCN(c2cccc(Cl)c2)CC1` it was 103%. In the case of `O=S(=O)(Nc1ccc(I)cc1Cl)c1ccc(-c2cnc(C3CC3)o2)cc1` it was 20.1%. Consider `COc1cccc(N=Nc2cccc(OC)c2)c1`, for which the growth was 87.2%.

As to `CS(=O)(=O)c1ccc(-c2nn(-c3ccccc3)cc2/C=N/NC(=O)c2nc(N)n[nH]2)cc1`, the growth was 98.2%. For `N=c1ccc2nc3ccc(N)cc3sc-2c1`, the growth was -16.2% (active). In the case of `CCCCC[C@H](O)C/C=C1/C(=O)C=C[C@@H]1C/C=C\CCCC(=O)OC`, the growth is 64.6%.

For `C=C1C(=O)O[C@H]2[C@H]1CC/C(COC(=O)NCc1c[nH]c3ccc(Br)cc13)=C\CC[C@@]1(C)O[C@@H]21`, the growth is -58% (active).

With `CNc1ccc(CSc2ccc(C)cc2)cc1`, the growth is 15.6%. In the case of `COc1cc(/C=C2\C(=O)Nc3ccccc32)cc(OC)c1O` it was 20.4%. In the case of `COc1ccc(-c2nc(SCC(C)C)nc(Nc3ccccc3)c2C#N)cc1` it was 80.7%; in that of `CCOC(=O)C#Cc1c(C(=O)OCC)nnn1[C@@H]1O[C@H](COC)[C@@H](OC)[C@H]1OC`, -20.5% (active); in that of `CC/C(=C(/c1ccc(OCCN(C)C)cc1)c1ccc(OC(=O)CCC(=O)c2c(C)[nH]c(/C=C3\N=C(c4ccc[nH]4)C=C3OC)c2C)cc1)c1ccccc1`, 53.4%. `CCOC(=O)c1ccc(N=Cc2sc(=O)[nH]c2O)cc1`: the growth is 98.6%. In the case of `COc1cc2c(O)n(CCCn3ccnc3)c3c4cnc5cccc(c(=O)c3c2cc1OC)c54` it was 4.34% (active). For `O=C1c2cc3c(cc2-c2c1c1cc(Cl)c(Cl)cc1c(=O)n2C[C@H](O)CO)OCO3`, the growth is -54.1% (active). As for `O=S(=O)(NCCNc1nccc(-c2c(-c3cccc(F)c3)nc3occn23)n1)c1cccc2ccccc12`, the figure is 35.2%; as for `CCCCn1c(=O)[nH]c(N)c(C(c2ccc(Cl)cc2)c2c(N)[nH]c(=O)n(CCCC)c2=O)c1=O`, 10.1%; as for `C=CC(=O)N1CCC=C(c2cc3c(N[C@H](C)c4ccccc4)ncnc3[nH]2)C1`, 9.58% (active).

Take `OCCCc1ccccc1`: the growth was 104%. As for `COc1ccc(NC(=O)c2cccc(-c3cc(=O)c4c(O)c(OC)c(OC)cc4o3)c2)cc1`, the figure is 84.3%; as for `O=CN1N=C(c2cccc(Nc3ccnc4cc(Cl)ccc34)c2)CC1c1ccc(Cl)cc1` (stereo not given), -4.05% (active); as for `CNC(=O)c1[nH]cc(-c2ccc(OC)cc2)c1-c1cc(OC)c2c(c1OC)OCO2`, 97.7%.
